This is an account of results in publication PMC9838217, “Structure of SALL4 zinc finger domain reveals link between AT-rich DNA binding and Okihiro syndrome”.

The target of experiment [1] is T1, SALL4 ZFC4 R900W (HT-SELEX) (Mus musculus, UniProt Q8BX22 870-940, R900W).
T1 sequence: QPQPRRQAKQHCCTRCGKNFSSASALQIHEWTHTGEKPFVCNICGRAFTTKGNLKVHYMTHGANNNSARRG
In words: HT-SELEX; high values mean tight binding. To be noted: protein: recombinant; vector His6-GST; dsDNA, one strand shown. A digest of the protocol: (§1)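 Each canonical k-mer's binding signal is its read fraction expressed as fold change over the initial random library. Reads came from MiSeq sequencing, scanned for 6-mers, after up to 6 triplicate cycles in which purified recombinant mouse SALL4 zinc finger cluster 4 (residues 870–940, 1 µg) bound library DNA (1.5 µg first cycle, 200 ng later) in 100 µl of 10 mM Tris–HCl pH 7.5, 50 mM NaCl, poly(dI-dC), DTT for 10 min at room temperature. Complexes were then Ni2+ bead-captured, washed, PCR-amplified and reselected.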

Experiment [2] has as its target T2, SALL4 ZFC4 G921D (HT-SELEX) (Mus musculus, UniProt Q8BX22 870-940, G921D).
T2 sequence: T1 sequence with W31R, G52D
Kind of experiment: HT-SELEX; high values mean tight binding. To be noted: protein: recombinant; vector His6-GST; dsDNA, one strand shown. In a few lines: as §1

Substitutions are numbered along the chain they refer to.

With GCCCTA, the binding signal in experiment [1] is 0.353 ± 0.0173 fold-change vs cycle 0; in experiment [2], 0.496 ± 0.0842 fold-change vs cycle 0.

For the sequence CGCGGA, the binding signal in experiment [1] stood at 0.105 ± 0.00959 fold-change vs cycle 0; in experiment [2], 0.199 ± 0.0519 fold-change vs cycle 0.

GAAGTA: the binding signal in experiment [1] was determined as 1.6 ± 0.0945 fold-change vs cycle 0; in experiment [2] it was 1.43 ± 0.121 fold-change vs cycle 0.

Take CCAGCC: the binding signal in experiment [1] was 0.149 ± 0.0151 fold-change vs cycle 0; in experiment [2], 0.273 ± 0.0654 fold-change vs cycle 0.

With CCCCCC, the binding signal in experiment [1] is 0.217 ± 0.0203 fold-change vs cycle 0; in experiment [2], 0.314 ± 0.0628 fold-change vs cycle 0.

In the case of CGACCG, the binding signal in experiment [1] is 0.146 ± 0.0139 fold-change vs cycle 0; in experiment [2] it was 0.263 ± 0.0799 fold-change vs cycle 0.

On to AGCCCG, for which the results for the binding signal in experiment [1] and in experiment [2] were 0.14 ± 0.0115 fold-change vs cycle 0 and 0.253 ± 0.0774 fold-change vs cycle 0, respectively.

Take CGGCGC: the results for the binding signal in experiment [1] and in experiment [2] were 0.0207 ± 0.00259 fold-change vs cycle 0 and 0.0907 ± 0.0497 fold-change vs cycle 0, respectively.

Turning to GGTGCA, the results for the binding signal in experiment [1] and in experiment [2] were 0.359 ± 0.0169 fold-change vs cycle 0 and 0.479 ± 0.0732 fold-change vs cycle 0, respectively.

Turning to CTGCGA, the figures for the binding signal in experiment [1] and in experiment [2] were 0.28 ± 0.0255 fold-change vs cycle 0 and 0.404 ± 0.0745 fold-change vs cycle 0, respectively.

As for GGCCAA, the binding signal in experiment [1] came to 0.221 ± 0.00964 fold-change vs cycle 0; in experiment [2], 0.358 ± 0.0813 fold-change vs cycle 0.

For GCGAGC, the binding signal in experiment [1] came out at 0.103 ± 0.00798 fold-change vs cycle 0; in experiment [2] it was 0.229 ± 0.0707 fold-change vs cycle 0.

With CAAGCG, the binding signal in experiment [1] is 0.313 ± 0.0138 fold-change vs cycle 0; in experiment [2] it was 0.452 ± 0.0669 fold-change vs cycle 0.

For the sequence ACGCAC, the binding signal in experiment [1] worked out at 0.27 ± 0.0299 fold-change vs cycle 0; in experiment [2] it was 0.404 ± 0.0719 fold-change vs cycle 0.

Consider CCGCCG, for which the binding signal stood at 0.0347 ± 0.00309 fold-change vs cycle 0 in experiment [1] and 0.117 ± 0.0571 fold-change vs cycle 0 in experiment [2].

For CATGCG, the binding signal in experiment [1] was determined as 0.296 ± 0.011 fold-change vs cycle 0; in experiment [2], 0.441 ± 0.076 fold-change vs cycle 0.

In the case of GCGGCA, the binding signal in experiment [1] is 0.0597 ± 0.00711 fold-change vs cycle 0; in experiment [2], 0.158 ± 0.0724 fold-change vs cycle 0.

Regarding AGCAGC, the values for the binding signal in experiment [1] and in experiment [2] were 0.286 ± 0.013 fold-change vs cycle 0 and 0.426 ± 0.0467 fold-change vs cycle 0, respectively.

With AGCGGG, the results for the binding signal in experiment [1] and in experiment [2] were 0.168 ± 0.0263 fold-change vs cycle 0 and 0.277 ± 0.0671 fold-change vs cycle 0, respectively.

Consider CCACCG, for which the binding signal in experiment [1] amounted to 0.209 ± 0.0206 fold-change vs cycle 0; in experiment [2] it was 0.322 ± 0.0675 fold-change vs cycle 0.

Take GCCCAC: the binding signal is 0.151 ± 0.00605 fold-change vs cycle 0 in experiment [1] and 0.271 ± 0.0717 fold-change vs cycle 0 in experiment [2].

AGCCCA: the binding signal amounted to 0.323 ± 0.00919 fold-change vs cycle 0 in experiment [1] and 0.465 ± 0.0703 fold-change vs cycle 0 in experiment [2].

Take CCACCC: the binding signal in experiment [1] amounted to 0.298 ± 0.0277 fold-change vs cycle 0; in experiment [2], 0.395 ± 0.0676 fold-change vs cycle 0.

As to CGTGCA, the binding signal was determined as 0.286 ± 0.00377 fold-change vs cycle 0 in experiment [1] and 0.417 ± 0.0517 fold-change vs cycle 0 in experiment [2].

On to GAGGCA, for which the binding signal stood at 0.367 ± 0.0203 fold-change vs cycle 0 in experiment [1] and 0.505 ± 0.1 fold-change vs cycle 0 in experiment [2].

In the case of GACGGC, the binding signal in experiment [1] came to 0.105 ± 0.00605 fold-change vs cycle 0; in experiment [2], 0.211 ± 0.0714 fold-change vs cycle 0.

As for CCCGAC, the binding signal in experiment [1] was determined as 0.183 ± 0.0155 fold-change vs cycle 0; in experiment [2] it was 0.308 ± 0.0677 fold-change vs cycle 0.

As to ACGAGC, the binding signal came out at 0.322 ± 0.019 fold-change vs cycle 0 in experiment [1] and 0.459 ± 0.061 fold-change vs cycle 0 in experiment [2].

On to GGGGAC, for which the figures for the binding signal in experiment [1] and in experiment [2] were 0.299 ± 0.0209 fold-change vs cycle 0 and 0.403 ± 0.0552 fold-change vs cycle 0, respectively.

With ACTCGC, the binding signal is 0.3364 ± 0.000841 fold-change vs cycle 0 in experiment [1] and 0.463 ± 0.0712 fold-change vs cycle 0 in experiment [2].

Regarding AGCGCG, the binding signal in experiment [1] was found to be 0.0579 ± 0.00565 fold-change vs cycle 0; in experiment [2] it was 0.159 ± 0.0595 fold-change vs cycle 0.

Take GCGCGA: the binding signal amounted to 0.0544 ± 0.00435 fold-change vs cycle 0 in experiment [1] and 0.152 ± 0.0576 fold-change vs cycle 0 in experiment [2].

Take AGGCGC: the binding signal in experiment [1] was determined as 0.0722 ± 0.0162 fold-change vs cycle 0; in experiment [2] it was 0.185 ± 0.0792 fold-change vs cycle 0.

ACCCGG: the binding signal in experiment [1] worked out at 0.233 ± 0.025 fold-change vs cycle 0; in experiment [2], 0.341 ± 0.0691 fold-change vs cycle 0.

With AGTCGC, the binding signal in experiment [1] was determined as 0.244 ± 0.0172 fold-change vs cycle 0; in experiment [2], 0.386 ± 0.0654 fold-change vs cycle 0.

With GGGGCA, the figures for the binding signal in experiment [1] and in experiment [2] were 0.178 ± 0.00946 fold-change vs cycle 0 and 0.291 ± 0.0681 fold-change vs cycle 0, respectively.

Turning to GACGCC, the binding signal in experiment [1] was 0.116 ± 0.00704 fold-change vs cycle 0; in experiment [2], 0.225 ± 0.0674 fold-change vs cycle 0.

As for GGTCGA, the binding signal in experiment [1] was found to be 0.33 ± 0.0136 fold-change vs cycle 0; in experiment [2], 0.48 ± 0.0759 fold-change vs cycle 0.

On to GGCCAC, for which the figures for the binding signal in experiment [1] and in experiment [2] were 0.126 ± 0.019 fold-change vs cycle 0 and 0.253 ± 0.0792 fold-change vs cycle 0, respectively.

In the case of CCGACC, the binding signal in experiment [1] came to 0.172 ± 0.00253 fold-change vs cycle 0; in experiment [2] it was 0.309 ± 0.075 fold-change vs cycle 0.

GCGCAA: the binding signal in experiment [1] was found to be 0.123 ± 0.00425 fold-change vs cycle 0; in experiment [2] it was 0.249 ± 0.0828 fold-change vs cycle 0.

With CGGCTA, the results for the binding signal in experiment [1] and in experiment [2] were 0.246 ± 0.00516 fold-change vs cycle 0 and 0.375 ± 0.0584 fold-change vs cycle 0, respectively.

With CGAGCC, the binding signal in experiment [1] was 0.138 ± 0.0111 fold-change vs cycle 0; in experiment [2], 0.272 ± 0.0858 fold-change vs cycle 0.

Consider CCCAGC, for which the binding signal in experiment [1] is 0.179 ± 0.0134 fold-change vs cycle 0; in experiment [2], 0.297 ± 0.0797 fold-change vs cycle 0.

As for GACGCA, the binding signal amounted to 0.263 ± 0.0079 fold-change vs cycle 0 in experiment [1] and 0.386 ± 0.0647 fold-change vs cycle 0 in experiment [2].

For GCCCGC, the binding signal worked out at 0.0368 ± 0.00404 fold-change vs cycle 0 in experiment [1] and 0.115 ± 0.0587 fold-change vs cycle 0 in experiment [2].

For GACAGC, the binding signal was 0.361 ± 0.0178 fold-change vs cycle 0 in experiment [1] and 0.491 ± 0.0963 fold-change vs cycle 0 in experiment [2].

Turning to GTCGCA, the binding signal in experiment [1] came out at 0.215 ± 0.0161 fold-change vs cycle 0; in experiment [2] it was 0.341 ± 0.0831 fold-change vs cycle 0.

As to CGCCTA, the binding signal in experiment [1] was determined as 0.26 ± 0.0104 fold-change vs cycle 0; in experiment [2], 0.413 ± 0.0625 fold-change vs cycle 0.

Regarding GTGTTA, the results for the binding signal in experiment [1] and in experiment [2] were 1.37 ± 0.0667 fold-change vs cycle 0 and 1.31 ± 0.0659 fold-change vs cycle 0, respectively.

As to CCCTCG, the binding signal is 0.278 ± 0.0226 fold-change vs cycle 0 in experiment [1] and 0.388 ± 0.0906 fold-change vs cycle 0 in experiment [2].

For CGCCCC, the binding signal in experiment [1] was 0.0728 ± 0.00775 fold-change vs cycle 0; in experiment [2] it was 0.173 ± 0.0648 fold-change vs cycle 0.

For the sequence ACGCGC, the binding signal is 0.0585 ± 0.00894 fold-change vs cycle 0 in experiment [1] and 0.159 ± 0.07 fold-change vs cycle 0 in experiment [2].

On to GCGTCC, for which the binding signal was found to be 0.152 ± 0.014 fold-change vs cycle 0 in experiment [1] and 0.258 ± 0.0705 fold-change vs cycle 0 in experiment [2].

As to CCAGCG, the binding signal in experiment [1] is 0.131 ± 0.0133 fold-change vs cycle 0; in experiment [2], 0.245 ± 0.0689 fold-change vs cycle 0.

Regarding AGGGGC, the binding signal is 0.195 ± 0.00634 fold-change vs cycle 0 in experiment [1] and 0.332 ± 0.0629 fold-change vs cycle 0 in experiment [2].

Turning to GGCGAA, the binding signal in experiment [1] was 0.216 ± 0.00992 fold-change vs cycle 0; in experiment [2], 0.36 ± 0.0782 fold-change vs cycle 0.

With CCCAGG, the binding signal in experiment [1] stood at 0.297 ± 0.008 fold-change vs cycle 0; in experiment [2], 0.401 ± 0.05 fold-change vs cycle 0.

TGCCCA: the binding signal in experiment [1] came to 0.29 ± 0.00772 fold-change vs cycle 0; in experiment [2], 0.437 ± 0.0679 fold-change vs cycle 0.

As to CCGCCC, the binding signal was determined as 0.0662 ± 0.0114 fold-change vs cycle 0 in experiment [1] and 0.164 ± 0.0742 fold-change vs cycle 0 in experiment [2].
